The target in assay [1] is Lysosomal acid glucosylceramidase (Homo sapiens) (UniProt P04062). The experiment in a line: Glucocerebrosidase-p2 (AID 348; in the data active means potency below about 10 µM; further: potency means the concentration at half of the fitted maximal effect). The conditions noted are these: purified GBA, blue fluorogenic substrate, 40 min. A digest of the protocol: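 Normal human glucocerebrosidase (0.2 nM) with blue fluorogenic substrate (80 uM final) in citrate/phosphate pH 5.9 with 10mM sodium taurocholate, 0.01% tween-20; 40 min RT, NaOH/glycine stop; fluorescence Ex 365/Em 440; AC50 from a titration from 0.6 nM upwards.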

A short description of assay [2]: AP1 Signaling Pathway (AID 357).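 Further: ME-180 reporter cells stimulated with EGF at its EC50 level; on the % scale 0 is the no-effect control and ±100 the full control effect.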 The settings on record: ME-180 AP-1-bla reporter, EGF-induced, beta-lactamase ratio, 5 h; at 7.69 µM (top of the series) unless noted. Summed up: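 A ratiometric CCF4 readout (405 nm excitation; 460 and 530 nm emission) quantified AP-1-driven beta-lactamase in ME-180 cells after 5 h with compound and EC50 EGF; AC50 values were derived for activators and inhibitors.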

In assay [3] the target is Cytochrome P450 1A2 (Homo sapiens) (UniProt P05177). As to the kind of experiment: p450-cyp1a2 (AID 410; calls by dose curve; further: potency means the concentration at half of the fitted maximal effect;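 on activity change, negative = inhibition: -100% = full effect of reference inhibitor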). The settings on record: recombinant CYP1A2, luciferin-ME demethylation, luminescence; series mostly up to 57 µM. Summed up:
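Read-out is luminescence from luciferin produced by CYP1A2 demethylation of Luciferin-ME (100uM, at Km). Detection reagent stopped the 60 min NADPH-dependent reaction; signals were normalized to 57 uM furafylline.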

A short description of assay [4]: NFAT Signaling Pathway (AID 444).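 Further: carbachol stimulus at about its EC50 of 1 µM final; on the % scale 0 is the no-effect control and ±100 the full control effect.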 The settings on record: Jurkat NFAT-bla M1, carbachol, beta-lactamase ratio, 5 h; at 7.69 µM (top of the series) unless noted. A digest of the protocol: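 Jurkat cells with NFAT-driven β-lactamase reporter and co-expressed M1 receptor, stimulated with carbachol (final 1 uM, ~EC50), compound titration, 5 h at 37 °C. CCF4 loaded 1 h at RT; 460/530 nm ratio gave %activity and AC50.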

Assay [5] can be described thus: Stat Signaling Pathway (AID 446).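 Further: ME-180 cervical cancer cells given 40 pM IL-6 alongside compound; SIE-controlled beta-lactamase reporter measured as 460/530 nm FRET emission ratio; on the % scale 0 is the no-effect control and ±100 the full control effect.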 The conditions noted are these: ME-180 (cervical carcinoma) SIE beta-lactamase reporter, IL-6 stimulated, 5 h; at 7.69 µM (top of the series) unless noted. A digest of the protocol: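 Compound effects on IL-6-induced STAT reporter activity were measured in ME-180 cells. After overnight culture, cells were co-treated with 40 pM IL-6 for 5 hrs before beta-lactamase substrate loading at room temperature.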

For assay [6], the target named is Glucocorticoid receptor (Homo sapiens) (UniProt P04150). The experiment in a line: GR-EFC Redistribution (AID 451; calls by dose curve; further: potency means the concentration at half of the fitted maximal effect). The settings on record: CHO-K1 GR-EFC translocation, beta-gal luminescence, 2 h. Summed up: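 CHO-K1 cells expressing nuclear EA and GR-ED fragments of b-gal; compounds titrated up to 46 uM final, 2 h at 37 C. GR nuclear translocation read as complemented b-gal luminescence after 1 h RT detection.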

Assay [7] has as its target Mitogen-activated protein kinase 10 (Mus musculus) (UniProt Q61831). The experiment in a line: JNK3 AlphaScreen Assay (AID 530).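 Further: kinase came from lysate of stimulated human HepG2 cells; signal reports phosphorylation of biotinylated GST-cJun 1-79 at Ser73 with 10 µM ATP; on the % scale 0 is the no-effect control and ±100 the full control effect.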 The settings on record: JNK3 lysate, c-Jun phosphorylation; series mostly up to 57.1 µM. Summed up: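 HepG2 lysate (IL-1b/TNFa pre-activated) + biotin-GST-cJun 1-79 + anti-pSer73 cJun; cpd titration, 15 min RT; ATP 10 uM start; Tris pH 7.6, MgCl2, DTT, vanadate; beads in EDTA buffer; AlphaScreen.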
A general note: In Alpha technology, singlet oxygen from a donor bead excites a nearby acceptor bead.

Assay [8] deals with 3',5'-cyclic-AMP phosphodiesterase 4B (Homo sapiens) (UniProt Q07343). As to the kind of experiment: qHTS Assay for Inhibitors of PDE-IV (AID 607; active means well fitted activation curve with a large enough effect in the main read-out, with a control signal flat, not every such curve was filed as active; further: % of control where 0% means no effect). The conditions noted are these: HEK293 ACTOne CNG channel cells, membrane potential fluorescence; series mostly up to 22.9 µM. A digest of the protocol:
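ACTOne HEK293 cells carry a modified cAMP-gated CNG channel and express endogenous PDE4; plated 1000 cells/well, compounds up to 22.9 uM final. Membrane-potential dye fluorescence (ex 535/em 590) was read; parental cells received 10 uM forskolin + 100 uM RO 20-1724.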

The target in assay [9] is Cytochrome P450 3A4 (Homo sapiens) (UniProt P08684). As to the kind of experiment: qHTS Assay for Activators of Cytochrome P450 3A4 (AID 885; active means well fitted curve in the direction sought with a large enough effect; an effect the other way counts as inactive or inconclusive; further: nearly all actives have a fitted effect of over 65% in size). The conditions noted are these: recombinant CYP3A4, Luciferin-PPXE luminescence, 60 min; series mostly up to 57.1 µM. A digest of the protocol:
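CYP3A4 activity: Luciferin-PPXE O-dealkylation, 25uM substrate, 200mM KPO4, RT throughout. Read-out is luciferase luminescence; higher values reflect activation.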
(In general: qHTS replaces the single test concentration by a dilution series.)

The target in assay [10] is Cytochrome P450 2C19 (Homo sapiens) (UniProt P33261). The experiment in a line: qHTS Assay for Inhibitors and Substrates of Cytochrome P450 2C19 (AID 899; active means well fitted curve in the direction sought with a large enough effect; an effect the other way counts as inactive or inconclusive; further: potency means the concentration at half of the fitted maximal effect; nearly all actives have a fitted effect of over 60% in size). The conditions noted are these: recombinant CYP2C19, luciferin-H EGE luminescence; series mostly up to 57.1 µM. A digest of the protocol: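 Signal comes from luciferase acting on luciferin released by CYP2C19-mediated hydroxylation of Luciferin-H EGE, 10uM (KM). Assay mix: 5nM enzyme, 50mM KPO4; 60 min at 37C with NADPH regeneration. Data normalized against 57uM ketoconazole.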

Assay [11] is described as follows: qHTS Assay for Lipid Storage Modulators (AID 1519; calls by dose curve). The conditions noted are these: Drosophila S3 cells, BODIPY lipid droplet/cell ratio, laser cytometry, cells loaded with oleic acid; for activity change, negative = inhibition: at 57.5 µM (top of the series). A digest of the protocol: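 Cells seeded at 5,000 per well were treated with compounds over a concentration series and loaded with oleic acid (400 uM, as added). Lipid droplet fluorescence (488 nm excitation, 500-530 nm channel) was read by laser-scanning cytometry and normalized to 20 uM Triacsin C.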

A short description of assay [12]: Primary qHTS for small molecule stabilizers of the endoplasmic reticulum resident proteome: Secreted ER Calcium Modulated Protein (SERCaMP) assay (AID 1508630; active means well fitted curve in the direction sought with a large enough effect; an effect the other way counts as inactive or inconclusive; further: on the % scale 0 is the no-effect control and ±100 the full control effect). The conditions noted are these: SH-SY5Y GLuc-SERCaMP (Gaussia luciferase released on ER calcium loss) secretion, thapsigargin, luminescence; series mostly up to 38.4 µM. A digest of the protocol:
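The SH-SY5Y reporter protocol was run at 3 concentrations up to 38.3 uM (primary) or 11 concentrations (follow-up): 16 h compound, 100 nM thapsigargin for 4 h, then extracellular luciferase luminescence.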

Setting [13] is: measured here: cell count channel max response.
Setting [14] is: measured here: lipid channel max response.

Experimental findings from PubChem BioAssay (NCATS) are described below.

Structures are written as SMILES. Records with an inconclusive call do not appear. Active and inactive are the calls of the source. Unless noted, the call rests on the fitted dose curve; in most records, active means well fitted curve in either direction with a large enough effect (not every such curve was filed as active); inconclusive means small, poorly fitted or top-dose-only effect, or another doubt; inactive means flat fitted curve, though single readings scatter.

Sequence of Glucocorticoid receptor (Homo sapiens) (P04150 whole entry, looked up, the tested form may be a part): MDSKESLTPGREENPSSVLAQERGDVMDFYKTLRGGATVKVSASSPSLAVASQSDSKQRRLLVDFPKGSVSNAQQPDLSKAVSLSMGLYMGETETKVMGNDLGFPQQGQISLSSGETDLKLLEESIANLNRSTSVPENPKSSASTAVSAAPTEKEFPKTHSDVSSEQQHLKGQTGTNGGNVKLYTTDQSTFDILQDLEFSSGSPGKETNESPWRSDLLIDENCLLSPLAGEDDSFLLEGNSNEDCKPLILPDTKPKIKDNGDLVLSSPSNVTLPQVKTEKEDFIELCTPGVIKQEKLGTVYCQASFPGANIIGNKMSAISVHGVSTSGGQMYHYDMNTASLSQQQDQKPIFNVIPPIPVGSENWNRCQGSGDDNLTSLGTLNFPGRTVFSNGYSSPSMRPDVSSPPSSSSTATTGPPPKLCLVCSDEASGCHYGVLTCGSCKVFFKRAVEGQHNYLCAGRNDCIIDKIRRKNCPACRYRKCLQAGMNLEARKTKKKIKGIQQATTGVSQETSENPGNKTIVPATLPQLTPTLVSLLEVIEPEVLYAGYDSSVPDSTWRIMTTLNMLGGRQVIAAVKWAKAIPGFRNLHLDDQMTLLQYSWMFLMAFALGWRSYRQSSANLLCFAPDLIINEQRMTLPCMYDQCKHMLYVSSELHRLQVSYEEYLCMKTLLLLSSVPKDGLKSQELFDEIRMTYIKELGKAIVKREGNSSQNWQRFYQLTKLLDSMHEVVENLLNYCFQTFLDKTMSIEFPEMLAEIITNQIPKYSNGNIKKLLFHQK
Sequence of 3',5'-cyclic-AMP phosphodiesterase 4B (Homo sapiens) (Q07343 whole entry, looked up): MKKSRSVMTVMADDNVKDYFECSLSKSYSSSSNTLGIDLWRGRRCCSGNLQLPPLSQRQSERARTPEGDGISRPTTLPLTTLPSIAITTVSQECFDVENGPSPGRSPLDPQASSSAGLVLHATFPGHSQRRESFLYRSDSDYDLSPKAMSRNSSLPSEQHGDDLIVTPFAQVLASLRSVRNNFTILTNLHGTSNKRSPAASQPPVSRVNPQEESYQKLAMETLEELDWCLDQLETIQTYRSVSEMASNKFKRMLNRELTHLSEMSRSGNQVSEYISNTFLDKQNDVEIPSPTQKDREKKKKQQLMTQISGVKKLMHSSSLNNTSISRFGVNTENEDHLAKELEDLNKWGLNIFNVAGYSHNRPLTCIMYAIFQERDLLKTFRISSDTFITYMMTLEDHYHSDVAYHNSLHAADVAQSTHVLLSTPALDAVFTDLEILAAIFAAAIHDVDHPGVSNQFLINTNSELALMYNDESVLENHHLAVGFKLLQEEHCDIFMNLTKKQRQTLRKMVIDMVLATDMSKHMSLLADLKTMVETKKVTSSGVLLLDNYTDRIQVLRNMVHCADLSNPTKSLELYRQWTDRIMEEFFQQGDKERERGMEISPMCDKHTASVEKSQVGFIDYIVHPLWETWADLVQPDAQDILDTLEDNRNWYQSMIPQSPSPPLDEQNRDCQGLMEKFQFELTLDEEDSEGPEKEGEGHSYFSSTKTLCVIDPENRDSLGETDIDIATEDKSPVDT
Sequence of Lysosomal acid glucosylceramidase (Homo sapiens) (P04062 whole entry, looked up): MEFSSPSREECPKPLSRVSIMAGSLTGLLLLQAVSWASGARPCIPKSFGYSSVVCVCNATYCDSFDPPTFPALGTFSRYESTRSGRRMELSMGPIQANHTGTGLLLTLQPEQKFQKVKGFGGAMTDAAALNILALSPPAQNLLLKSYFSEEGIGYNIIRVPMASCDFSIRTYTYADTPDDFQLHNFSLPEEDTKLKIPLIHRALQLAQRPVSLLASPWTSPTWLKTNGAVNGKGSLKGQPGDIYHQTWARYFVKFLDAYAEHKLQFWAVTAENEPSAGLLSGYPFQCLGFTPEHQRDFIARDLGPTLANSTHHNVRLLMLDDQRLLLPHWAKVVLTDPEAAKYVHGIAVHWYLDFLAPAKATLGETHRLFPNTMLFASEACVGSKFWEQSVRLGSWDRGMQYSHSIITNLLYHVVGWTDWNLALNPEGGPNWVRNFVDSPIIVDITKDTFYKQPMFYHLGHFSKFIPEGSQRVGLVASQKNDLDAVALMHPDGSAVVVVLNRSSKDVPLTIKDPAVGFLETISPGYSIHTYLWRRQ
Sequence of Cytochrome P450 1A2 (Homo sapiens) (P05177 whole entry, looked up): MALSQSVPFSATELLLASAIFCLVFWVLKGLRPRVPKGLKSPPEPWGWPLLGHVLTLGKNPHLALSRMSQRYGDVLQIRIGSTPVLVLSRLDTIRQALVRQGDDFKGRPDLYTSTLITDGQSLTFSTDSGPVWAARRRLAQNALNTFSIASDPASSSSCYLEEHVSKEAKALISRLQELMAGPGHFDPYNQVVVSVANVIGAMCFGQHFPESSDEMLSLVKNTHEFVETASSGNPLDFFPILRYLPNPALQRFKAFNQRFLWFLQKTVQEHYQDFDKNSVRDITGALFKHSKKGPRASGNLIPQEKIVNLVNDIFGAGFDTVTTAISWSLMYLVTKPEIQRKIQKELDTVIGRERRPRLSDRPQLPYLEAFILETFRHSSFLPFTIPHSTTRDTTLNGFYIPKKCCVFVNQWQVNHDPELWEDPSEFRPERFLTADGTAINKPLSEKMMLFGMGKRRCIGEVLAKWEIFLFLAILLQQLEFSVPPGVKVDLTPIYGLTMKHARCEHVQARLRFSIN
Sequence of Cytochrome P450 3A4 (Homo sapiens) (P08684 whole entry, looked up): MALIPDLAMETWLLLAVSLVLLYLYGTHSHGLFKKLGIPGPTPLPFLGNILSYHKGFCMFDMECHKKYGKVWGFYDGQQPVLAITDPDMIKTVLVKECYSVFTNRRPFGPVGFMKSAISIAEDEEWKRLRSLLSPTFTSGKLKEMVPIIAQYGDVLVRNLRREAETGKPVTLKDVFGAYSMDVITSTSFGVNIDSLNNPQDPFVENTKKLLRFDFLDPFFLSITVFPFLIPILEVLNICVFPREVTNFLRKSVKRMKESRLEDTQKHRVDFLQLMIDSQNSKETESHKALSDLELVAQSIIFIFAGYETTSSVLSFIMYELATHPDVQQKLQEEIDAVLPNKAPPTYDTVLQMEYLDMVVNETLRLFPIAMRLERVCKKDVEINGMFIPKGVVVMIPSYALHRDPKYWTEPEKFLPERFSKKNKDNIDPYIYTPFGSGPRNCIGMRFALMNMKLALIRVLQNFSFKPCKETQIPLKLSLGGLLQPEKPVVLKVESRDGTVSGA
Sequence of Cytochrome P450 2C19 (Homo sapiens) (P33261 whole entry, looked up): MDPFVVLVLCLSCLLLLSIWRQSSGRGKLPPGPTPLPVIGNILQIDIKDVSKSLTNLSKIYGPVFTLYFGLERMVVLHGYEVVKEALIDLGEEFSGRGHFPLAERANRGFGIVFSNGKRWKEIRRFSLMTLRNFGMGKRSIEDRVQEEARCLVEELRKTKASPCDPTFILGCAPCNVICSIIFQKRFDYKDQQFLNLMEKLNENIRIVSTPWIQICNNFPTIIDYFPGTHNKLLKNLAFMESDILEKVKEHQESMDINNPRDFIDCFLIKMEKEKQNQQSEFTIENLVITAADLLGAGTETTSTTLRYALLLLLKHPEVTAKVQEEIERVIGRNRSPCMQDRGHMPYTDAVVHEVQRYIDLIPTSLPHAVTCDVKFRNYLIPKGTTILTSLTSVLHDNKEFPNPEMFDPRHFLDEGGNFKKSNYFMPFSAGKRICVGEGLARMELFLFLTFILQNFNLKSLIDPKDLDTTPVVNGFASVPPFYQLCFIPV

For `Cn1cccc1C(=O)N1CCC[C@@]2(CCN(c3ccncc3)C2)C1`, the Potency in assay [1] was > 11.4 µM (inactive); in assay [3] it was 12.6 µM (active); in assay [6], > 46 µM (inactive); in assay [10] it was 6.31 µM (active). Further, the activity change, negative = inhibition is -2.65% (inactive) in [2], -12.6% (inactive) in assay [4] and -3.31% (inactive) in [11]. In [5], the activity, negative = inhibition was 7.16% (inactive). Besides, the molecule was classed as inactive in assay [7]. Also, the Potency result in assay [8], in [9] and in assay [12] was “inactive” in each case. In addition, the max response in assay [11] (setting [13]) was -3.32%; in assay [11] (setting [14]), -4.8%.
As for `COc1ccc(NC(=O)N2CCCC3(CCN(C(=O)c4cnccn4)CC3)C2)cc1`, the Potency in [1] is > 11.4 µM (inactive); in assay [6], > 46 µM (inactive). For the same molecule, the figures for the activity change, negative = inhibition in [2], in assay [4] and in assay [11] were -0.971% (inactive), 1.32% (inactive) and 4.77% (inactive), respectively. Further, the Potency entry in assay [3], in [8], in assay [9] and in assay [12] was “inactive” throughout. The activity, negative = inhibition in assay [5] is -7.92% (inactive). Further, the call in assay [7] was inactive. The figures for the max response in [11] (setting [13]) and in assay [11] (setting [14]) were 1.78% and 8.5%, respectively.
With `COCC(=O)N1CCC[C@@]2(CCN(Cc3ccc(C#N)cc3)C2)C1`, the Potency is > 11.4 µM (inactive) in [1] and > 46 µM (inactive) in assay [6]. In addition, the figures for the activity change, negative = inhibition in assay [2], in assay [4] and in assay [11] were -13.6% (inactive), 4.93% (inactive) and 5.07% (inactive), respectively. Also, the Potency entry in assay [3], in assay [8], in assay [9] and in assay [12] was “inactive” throughout. In addition, the activity, negative = inhibition in assay [5] is 5.14% (inactive). For the same molecule, the call in assay [7] was inactive. For the same molecule, the max response in [11] (setting [13]) worked out at 7.03%; in [11] (setting [14]), 15.9%.
As for `O=S(=O)(c1ccccc1)N1CCC2(CCCN(c3ncccn3)C2)CC1`, the Potency is > 11.4 µM (inactive) in assay [1], 15.8 µM (active) in assay [3], > 46 µM (inactive) in assay [6] and 0.398 µM (active) in assay [10]. Moreover, the activity change, negative = inhibition in [2] is 0.46% (inactive); in assay [4] it was 5.51% (inactive); in [11] it was 7.3% (inactive). The activity, negative = inhibition in assay [5] is -0.568% (inactive). Moreover, the call in assay [7] was inactive. For the same molecule, the Potency entry in [8], in assay [9] and in assay [12] was “inactive” each time. Also, the max response in assay [11] (setting [13]) is -5.51%; in assay [11] (setting [14]) it was 5.88%.
For `O=C(Nc1cccc(F)c1)N1CCCC2(CCN(S(=O)(=O)c3ccccc3)CC2)C1`, the Potency in [1] was > 11.4 µM (inactive); in assay [6] it was > 46 µM (inactive). Besides, the activity change, negative = inhibition in [2] was -9.39% (inactive); in assay [4] it was -29.9% (inactive); in assay [11], 1.65% (inactive). For the same molecule, the Potency result in assay [3], in assay [8], in assay [9] and in assay [12] was “inactive” in each case. For the same molecule, the activity, negative = inhibition in [5] is -7.25% (inactive). For the same molecule, the molecule was called inactive in assay [7]. In addition, the max response was determined as 13.8% in [11] (setting [13]) and 17.3% in assay [11] (setting [14]).
In the case of `O=C(c1csnn1)N1CCC[C@@]2(CCN(c3ccccn3)C2)C1`, the Potency in assay [1] is > 11.4 µM (inactive); in assay [6] it was > 46 µM (inactive). Besides, the activity change, negative = inhibition in assay [2] is -10.6% (inactive); in assay [4], -7.38% (inactive); in assay [11], 3.43% (inactive). For the same molecule, the Potency entry in assay [3], in [8], in assay [9] and in assay [12] was “inactive” throughout. In addition, the activity, negative = inhibition in assay [5] is 8.47% (inactive). The outcome in assay [7] was inactive. Further, the values for the max response in assay [11] (setting [13]) and in assay [11] (setting [14]) were 4.63% and 10.9%, respectively.
In the case of `CC(=O)N1CCC[C@@]2(CCN(Cc3ccccc3)C2)C1`, the Potency in assay [1] was > 11.4 µM (inactive); in [6], > 46 µM (inactive). For the same molecule, the activity change, negative = inhibition in [2] is -2.69% (inactive); in assay [4] it was 17.1% (inactive); in assay [11], 6.41% (inactive). The Potency result in [3], in [8], in [9] and in assay [12] was “inactive” throughout. The activity, negative = inhibition in assay [5] was -3.06% (inactive). The result in assay [7] was inactive. Further, the max response was 8.55% in assay [11] (setting [13]) and 16.4% in assay [11] (setting [14]).
